The source of these data is ChEMBL document CHEMBL3988442, “University of Dundee, Small-Polar-MMV Screening Library” (2021).

The structures appear in SMILES notation. For some assays here: Results with a measured potency or affinity are listed apart.

What all share (set-up): scale not given: direction of the effect not stated beside the values
Experiment [1] concerns the target Protein translocase subunit SecA (Escherichia coli (strain K12)) (UniProt P10408). As to the kind of experiment: Assay to Identify E. coli SecA ATPase Inhibitors. The experiment is classed as functional. The conditions noted are these: 30 µM.
The target in experiment [2] is T1, Ubiquitin-activating enzyme e1, putative (Leishmania donovani (strain BPK282A1)) (UniProt E9BSI1).
T1 sequence (whole entry): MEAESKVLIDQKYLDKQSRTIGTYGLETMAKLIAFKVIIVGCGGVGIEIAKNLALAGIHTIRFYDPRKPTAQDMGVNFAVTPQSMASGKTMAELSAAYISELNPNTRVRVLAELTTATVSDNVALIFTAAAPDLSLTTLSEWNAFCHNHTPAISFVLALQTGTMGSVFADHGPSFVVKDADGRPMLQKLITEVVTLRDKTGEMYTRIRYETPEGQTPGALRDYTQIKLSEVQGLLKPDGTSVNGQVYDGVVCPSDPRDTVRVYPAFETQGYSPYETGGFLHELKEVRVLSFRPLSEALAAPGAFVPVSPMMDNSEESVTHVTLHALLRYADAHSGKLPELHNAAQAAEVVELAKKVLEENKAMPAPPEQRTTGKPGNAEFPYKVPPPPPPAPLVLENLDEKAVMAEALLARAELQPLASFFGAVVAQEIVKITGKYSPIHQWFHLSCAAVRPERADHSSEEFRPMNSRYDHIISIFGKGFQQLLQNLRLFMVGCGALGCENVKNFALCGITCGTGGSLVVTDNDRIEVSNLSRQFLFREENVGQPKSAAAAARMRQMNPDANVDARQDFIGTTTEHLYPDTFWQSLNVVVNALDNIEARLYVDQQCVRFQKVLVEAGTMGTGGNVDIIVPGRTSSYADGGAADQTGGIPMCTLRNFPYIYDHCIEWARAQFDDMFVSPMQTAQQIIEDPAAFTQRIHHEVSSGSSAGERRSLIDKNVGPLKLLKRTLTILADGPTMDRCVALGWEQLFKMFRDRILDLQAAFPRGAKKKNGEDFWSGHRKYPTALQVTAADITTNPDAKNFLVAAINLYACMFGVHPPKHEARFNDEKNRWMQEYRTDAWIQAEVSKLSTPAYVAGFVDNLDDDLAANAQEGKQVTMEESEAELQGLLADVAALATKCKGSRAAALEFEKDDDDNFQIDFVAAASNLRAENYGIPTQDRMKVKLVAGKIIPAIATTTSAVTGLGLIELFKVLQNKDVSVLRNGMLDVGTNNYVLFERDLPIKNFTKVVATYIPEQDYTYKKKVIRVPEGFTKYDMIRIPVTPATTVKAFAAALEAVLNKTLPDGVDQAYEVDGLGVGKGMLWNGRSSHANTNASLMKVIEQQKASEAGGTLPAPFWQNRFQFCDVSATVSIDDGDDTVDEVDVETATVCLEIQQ
As to the kind of experiment: Leishmania donovani Ubiquitin Activating Enzyme (LdE1). The conditions noted are these: 30 µM. The experiment is classed as functional.

In experiment [3] the target is Sialic acid-binding Ig-like lectin 9 (Homo sapiens) (UniProt Q9Y336). Description: Hs-Siglec9 ALPHAscreen SOP 20170721. To be noted: 10 µM.
Experiment [4] has as its system Trypanosoma cruzi. As to the kind of experiment: Trypanosoma cruzi phosphomannomutase and mannose-1-phosphate guanylyltransferase assay. It counts as functional. To be noted: 10 µM.
Experiment [5] concerns the target T2, Arginase-2, mitochondrial (Homo sapiens) (UniProt P78540).
T2 sequence (whole entry): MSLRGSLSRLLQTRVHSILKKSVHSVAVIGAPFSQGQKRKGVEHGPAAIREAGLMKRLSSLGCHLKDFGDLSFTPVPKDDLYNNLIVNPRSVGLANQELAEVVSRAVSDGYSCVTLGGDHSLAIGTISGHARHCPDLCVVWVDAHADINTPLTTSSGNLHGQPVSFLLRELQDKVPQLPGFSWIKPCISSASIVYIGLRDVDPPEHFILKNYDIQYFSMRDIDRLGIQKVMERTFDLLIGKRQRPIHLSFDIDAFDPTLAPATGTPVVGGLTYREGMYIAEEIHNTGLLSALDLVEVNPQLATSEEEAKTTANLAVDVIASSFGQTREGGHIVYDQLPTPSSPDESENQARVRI
Description: in vitro enzyme assay to detect the production of urea directly proportional to the activity of Arginase II. Also: in the data most compounds retested in dose-response had high values. The experiment is classed as functional. The conditions noted are these: 33.3 µM.

In experiment [6] the target is T3, Proteasome subunit beta (Trypanosoma cruzi) (UniProt O96673).
T3 sequence (whole entry): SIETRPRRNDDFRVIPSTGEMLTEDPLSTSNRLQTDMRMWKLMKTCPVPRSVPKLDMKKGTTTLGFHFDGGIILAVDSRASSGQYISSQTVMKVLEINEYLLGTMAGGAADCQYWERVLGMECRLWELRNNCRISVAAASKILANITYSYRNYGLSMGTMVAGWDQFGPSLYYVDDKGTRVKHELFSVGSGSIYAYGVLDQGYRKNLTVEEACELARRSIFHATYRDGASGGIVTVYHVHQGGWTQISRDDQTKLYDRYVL
Description: Trypanosoma cruzi proteasome chymotrypsin-like activity (TcProtChymo) assay. Also: in the data most compounds retested in dose-response had high values. The experiment is classed as functional. The conditions noted are these: 9.37 µM.

The species entered for experiment [7] is Homo sapiens. As to the kind of experiment: To identify inhibition of the IFN signalling (Jak-Stat) pathway via expression of an eGFP reporter gene under the control of an IFN-stimulated response element (ISRE) containing MxA promoter. The conditions noted are these: 30 µM. The experiment is classed as functional.
The target of experiment [8] is T4, Tyrosyl-tRNA synthetase, putative (Trypanosoma cruzi (strain CL Brener)) (UniProt Q4DSP6).
T4 sequence (whole entry): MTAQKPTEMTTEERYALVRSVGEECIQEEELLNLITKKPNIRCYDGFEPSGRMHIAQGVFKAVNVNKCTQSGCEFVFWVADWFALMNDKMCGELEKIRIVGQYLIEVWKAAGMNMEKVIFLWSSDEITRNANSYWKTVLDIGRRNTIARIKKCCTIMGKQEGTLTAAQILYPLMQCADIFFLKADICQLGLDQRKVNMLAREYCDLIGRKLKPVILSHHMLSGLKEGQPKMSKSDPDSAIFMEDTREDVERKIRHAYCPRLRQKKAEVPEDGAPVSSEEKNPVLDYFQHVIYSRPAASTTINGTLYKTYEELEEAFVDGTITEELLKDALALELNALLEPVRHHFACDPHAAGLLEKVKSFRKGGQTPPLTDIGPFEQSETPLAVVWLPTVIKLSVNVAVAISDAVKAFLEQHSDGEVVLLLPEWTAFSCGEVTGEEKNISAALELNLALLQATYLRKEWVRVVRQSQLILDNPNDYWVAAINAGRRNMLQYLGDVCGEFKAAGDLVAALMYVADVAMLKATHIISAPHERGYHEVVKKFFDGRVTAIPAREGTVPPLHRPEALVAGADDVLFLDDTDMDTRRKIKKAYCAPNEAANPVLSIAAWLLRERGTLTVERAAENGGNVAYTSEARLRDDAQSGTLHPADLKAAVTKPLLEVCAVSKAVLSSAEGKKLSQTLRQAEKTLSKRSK
As to the kind of experiment: Trypanosoma cruzi tyrosyl tRNA synthetase (TcYRS) _High Tyrosine SOP. Also: in the data most compounds retested in dose-response had high values. The experiment is classed as functional. The conditions noted are these: 30 µM.

Experiment [9] deals with T4, Tyrosyl-tRNA synthetase, putative (Trypanosoma cruzi (strain CL Brener)). As to the kind of experiment: Trypanosoma cruzi tyrosyl tRNA synthetase (TcYRS) SOP. It counts as functional. To be noted: 30 µM.
Experiment [10] deals with Chromo domain-containing protein 1 (Saccharomyces cerevisiae (strain ATCC 204508 / S288c) (Baker's yeast)) (UniProt P32657). As to the kind of experiment: ScCHD-1 Enzyme Inhibition Assay. Also: in the data most compounds retested in dose-response had high values. It counts as functional. To be noted: 30 µM.
Sequence of Chromo domain-containing protein 1 (Saccharomyces cerevisiae (strain ATCC 204508 / S288c) (Baker's yeast)) (P32657 whole entry, the tested form may be a part): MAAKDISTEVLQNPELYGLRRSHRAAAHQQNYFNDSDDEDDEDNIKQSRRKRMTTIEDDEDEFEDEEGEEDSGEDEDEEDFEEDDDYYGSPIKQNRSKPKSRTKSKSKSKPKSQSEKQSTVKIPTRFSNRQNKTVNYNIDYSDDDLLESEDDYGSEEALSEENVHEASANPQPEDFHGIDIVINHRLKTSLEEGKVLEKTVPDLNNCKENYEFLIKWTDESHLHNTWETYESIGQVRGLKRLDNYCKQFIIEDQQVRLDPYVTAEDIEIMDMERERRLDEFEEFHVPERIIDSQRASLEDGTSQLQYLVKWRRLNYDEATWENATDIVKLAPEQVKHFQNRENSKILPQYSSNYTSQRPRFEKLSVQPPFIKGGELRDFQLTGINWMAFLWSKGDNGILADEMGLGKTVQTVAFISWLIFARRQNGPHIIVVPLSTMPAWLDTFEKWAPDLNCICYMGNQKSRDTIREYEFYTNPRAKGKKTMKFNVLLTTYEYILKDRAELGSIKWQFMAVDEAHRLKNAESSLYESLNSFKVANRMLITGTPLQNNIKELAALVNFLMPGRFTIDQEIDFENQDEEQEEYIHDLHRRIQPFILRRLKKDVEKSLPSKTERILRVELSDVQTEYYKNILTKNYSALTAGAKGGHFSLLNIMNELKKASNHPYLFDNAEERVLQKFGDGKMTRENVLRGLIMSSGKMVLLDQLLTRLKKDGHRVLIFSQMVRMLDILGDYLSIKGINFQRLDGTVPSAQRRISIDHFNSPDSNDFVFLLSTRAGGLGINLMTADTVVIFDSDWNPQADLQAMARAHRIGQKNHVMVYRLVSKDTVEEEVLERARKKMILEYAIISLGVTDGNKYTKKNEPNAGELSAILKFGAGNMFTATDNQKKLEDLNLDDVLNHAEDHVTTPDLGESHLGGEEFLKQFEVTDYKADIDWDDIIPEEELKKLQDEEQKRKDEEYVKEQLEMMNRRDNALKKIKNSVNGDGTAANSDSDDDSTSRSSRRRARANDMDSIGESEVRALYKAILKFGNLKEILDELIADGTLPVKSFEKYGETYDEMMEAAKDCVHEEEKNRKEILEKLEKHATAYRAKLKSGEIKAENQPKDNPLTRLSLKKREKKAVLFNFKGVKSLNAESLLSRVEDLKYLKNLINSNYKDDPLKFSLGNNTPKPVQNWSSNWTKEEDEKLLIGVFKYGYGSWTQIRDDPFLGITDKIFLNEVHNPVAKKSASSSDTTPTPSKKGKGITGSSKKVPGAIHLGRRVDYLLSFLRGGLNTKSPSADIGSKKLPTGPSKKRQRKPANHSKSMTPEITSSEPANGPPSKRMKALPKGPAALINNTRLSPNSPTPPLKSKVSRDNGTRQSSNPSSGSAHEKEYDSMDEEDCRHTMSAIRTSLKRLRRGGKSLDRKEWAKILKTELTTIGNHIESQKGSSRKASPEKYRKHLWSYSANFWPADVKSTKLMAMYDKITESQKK

Sequence of Sialic acid-binding Ig-like lectin 9 (Homo sapiens) (Q9Y336 whole entry): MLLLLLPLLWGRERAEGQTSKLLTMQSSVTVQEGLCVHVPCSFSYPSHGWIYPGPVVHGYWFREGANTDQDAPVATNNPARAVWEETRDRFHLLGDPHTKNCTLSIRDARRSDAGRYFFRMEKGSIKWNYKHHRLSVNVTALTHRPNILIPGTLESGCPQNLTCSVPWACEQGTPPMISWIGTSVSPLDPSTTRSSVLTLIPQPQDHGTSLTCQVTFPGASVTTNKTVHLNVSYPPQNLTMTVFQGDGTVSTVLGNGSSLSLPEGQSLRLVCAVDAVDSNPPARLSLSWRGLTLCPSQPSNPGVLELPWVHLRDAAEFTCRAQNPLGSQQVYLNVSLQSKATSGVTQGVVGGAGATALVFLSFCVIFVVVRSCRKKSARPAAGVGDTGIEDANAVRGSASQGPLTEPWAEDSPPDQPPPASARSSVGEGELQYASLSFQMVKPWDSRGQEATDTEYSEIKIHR
Sequence of Protein translocase subunit SecA (Escherichia coli (strain K12)) (P10408 whole entry): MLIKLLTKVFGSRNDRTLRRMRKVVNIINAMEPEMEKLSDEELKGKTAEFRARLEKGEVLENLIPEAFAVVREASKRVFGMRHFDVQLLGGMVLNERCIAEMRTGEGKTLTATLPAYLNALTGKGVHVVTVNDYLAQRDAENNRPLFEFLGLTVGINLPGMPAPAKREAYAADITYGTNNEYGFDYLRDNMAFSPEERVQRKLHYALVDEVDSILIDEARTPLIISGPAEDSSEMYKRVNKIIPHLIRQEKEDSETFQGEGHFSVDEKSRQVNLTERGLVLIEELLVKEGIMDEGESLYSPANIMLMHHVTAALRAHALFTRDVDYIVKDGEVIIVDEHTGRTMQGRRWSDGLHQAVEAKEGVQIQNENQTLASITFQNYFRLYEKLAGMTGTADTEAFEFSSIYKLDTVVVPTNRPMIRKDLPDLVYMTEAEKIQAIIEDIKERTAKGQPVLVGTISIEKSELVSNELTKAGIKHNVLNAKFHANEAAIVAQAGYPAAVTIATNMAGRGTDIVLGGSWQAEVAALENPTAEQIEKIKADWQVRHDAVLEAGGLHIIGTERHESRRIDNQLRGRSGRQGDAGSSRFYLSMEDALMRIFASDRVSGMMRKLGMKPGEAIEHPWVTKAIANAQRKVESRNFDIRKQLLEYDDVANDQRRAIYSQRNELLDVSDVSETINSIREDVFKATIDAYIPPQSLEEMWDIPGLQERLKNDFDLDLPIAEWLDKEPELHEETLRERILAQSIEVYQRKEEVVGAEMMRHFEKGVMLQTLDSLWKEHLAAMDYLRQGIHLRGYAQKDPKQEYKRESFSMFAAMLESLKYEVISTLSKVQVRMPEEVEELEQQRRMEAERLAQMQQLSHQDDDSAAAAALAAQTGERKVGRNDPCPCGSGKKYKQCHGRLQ

With `CCC1CN(C(=O)NCCOc2ccc3c(c2)OCO3)CCO1` (stereo not given), the Percent Effect in [1] was 1.77%; in [2] it was 18.2%; in experiment [3], -3.28%; in [4] it was -3.36%; in experiment [5], 5.53%; in [6], 15.4%. Further, the Percent Effect in experiment [7] is 1.58%; in [8], 4.9%; in experiment [9], 16.5%; in experiment [10], -6.67%.
Turning to `CN(Cc1ccc(F)cc1)[C@@H]1CN(C(=O)c2cccs2)C[C@H]1O`, the Percent Effect is -4.06% in experiment [1]; 17.3% in [2]; -0.715% in experiment [3]; 1.97% in experiment [4]; -3.1% in [5]; 17.6% in [6]. Moreover, the Percent Effect in [7] is 10.6%; in [8] it was 5.29%; in experiment [9] it was 20%; in experiment [10], -21.9%.
Consider `Cc1ccc(OCC(=O)NS(=O)(=O)c2c(C)noc2C)cc1C`, for which the Percent Effect was -7.75% in experiment [1]; -5.13% in experiment [2]; -10.8% in [3]; -1.41% in experiment [4]; 0.41% in experiment [5]; 0.0853% in experiment [6]. Moreover, the Percent Effect is 17.7% in experiment [7], -5.26% in experiment [8], -6.02% in experiment [9] and -0.0938% in [10].
`CC1CCCCN1Cc1ccc(-c2ccccc2C(=O)O)cc1` (stereo not given): the Percent Effect in experiment [1] was -1.02%; in experiment [2] it was 4%; in experiment [3] it was 1.22%; in experiment [4], -4.73%; in experiment [5], 0.443%; in experiment [6], 7.39%. In addition, the Percent Effect was 12.3% in experiment [7], 2.12% in experiment [8], 2.5% in [9] and -21.8% in experiment [10].
Consider `CC(=O)N1CCOC2(CCN(C(=O)c3cnoc3C)CC2)C1`, for which the Percent Effect in experiment [1] is -3.9%; in experiment [2], -1.3%; in experiment [3], 2.36%; in [4], 0.682%; in experiment [5], -0.405%; in experiment [6], 0.441%. The Percent Effect in experiment [7] was -5.16%; in [8], 2.63%; in experiment [9], 5.13%; in [10], 2.4%.
For `CCc1ccc(NC(=O)C2OC(c3cccs3)=NN2C(C)=O)cc1` (stereo not given), the Percent Effect in [1] is -5.81%; in experiment [2], 12%; in experiment [3] it was -5.11%; in [4], 3.94%; in experiment [5], -0.443%; in experiment [6] it was 19.2%. Further, the Percent Effect was 14.4% in [7], 1.06% in experiment [8], 10% in [9] and -26.1% in experiment [10].
As for `O=C1CC2(CCN(Cc3ccoc3)C2)CN1c1ccc2c(c1)OCO2` (stereo not given), the Percent Effect is -7.31% in [1]; 1.3% in experiment [2]; -0.448% in [3]; 1.85% in experiment [4]; 0.81% in experiment [5]; 4.68% in [6]. The Percent Effect was 4.43% in experiment [7], 7.89% in experiment [8], 10.3% in experiment [9] and -0.51% in [10].
For the molecule `CC(Cn1cccn1)NC(=O)NCc1cccnc1OC1CCCC1` (stereo not given), the Percent Effect in [1] is -2.7%; in experiment [2], 8%; in experiment [3] it was -3.26%; in experiment [4], 4.42%; in experiment [5], 0.887%; in experiment [6] it was 8.06%. Besides, the Percent Effect was -10.3% in [7], 0.526% in [8], 10.3% in experiment [9] and -8.77% in experiment [10].
Turning to `NC(=O)c1cc(C2CCCN(CCc3ccccn3)C2)n[nH]1` (stereo not given), the Percent Effect in experiment [1] is -0.145%; in [2], -12.8%; in [3] it was -3.53%; in [4], 3.29%; in [5], 4.1%; in [6], -3.67%. Besides, the Percent Effect is 2.63% in experiment [7], 3.35% in [8], -1.21% in experiment [9] and -1.37% in [10].
On to `CN(C)C(=O)CN1C(=O)CCC12CCN(Cc1ccc(F)cc1)CC2`, for which the Percent Effect in experiment [1] was -1.87%; in [2], 22.1%; in [3], -5.35%; in [4], 0.188%; in experiment [5], 3.2%; in experiment [6], 18.1%. In addition, the Percent Effect was 14% in [7], 9.66% in [8], 15% in [9] and -11.4% in experiment [10].
As for `Cc1cnc(C(=O)N2C[C@@H]3CN(CC4CCCC4)CCO[C@@H]3C2)cn1`, the Percent Effect was -3.12% in experiment [1]; 11.7% in experiment [2]; 4.74% in experiment [3]; 0.682% in experiment [4]; -3.24% in experiment [5]; 9.97% in experiment [6]. Further, the Percent Effect in [7] was 11%; in experiment [8], 5.79%; in [9], 10.3%; in [10], -2.15%.
